Most compounds without a hit are left out; they make up all but 31% or so of the library.
PLAP act – PLAP enzyme activators, biochemical, luminescence, HTS | Alkaline phosphatase, placental type (Homo sapiens), P05187 | purified PLAP enzyme, luminescent substrate read-out; stronger effect = higher value | activation fold at 20 µM | actives 1.2% (n = 96,000) | AID 696, 2007; in the data active = activation fold above about 2
CYP2C9 act – human CYP2C9 activators, primary screen, biochemical, luminescence; Cytochrome P450 2C9 (Homo sapiens), P11712; recombinant CYP2C9, luciferin-H conversion; stronger effect = higher value; factor 1 = untreated enzyme, 0 = blocked; activation factor at 5 µM; actives 1.4% (n = 96,000);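 active = activation factor of 2 or more for CYP2C9 at a 5 µM dose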;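 also: 0 = sulfaphenazole-blocked wells and 1 = vehicle-only wells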
Target sequence (P11712 whole entry, looked up): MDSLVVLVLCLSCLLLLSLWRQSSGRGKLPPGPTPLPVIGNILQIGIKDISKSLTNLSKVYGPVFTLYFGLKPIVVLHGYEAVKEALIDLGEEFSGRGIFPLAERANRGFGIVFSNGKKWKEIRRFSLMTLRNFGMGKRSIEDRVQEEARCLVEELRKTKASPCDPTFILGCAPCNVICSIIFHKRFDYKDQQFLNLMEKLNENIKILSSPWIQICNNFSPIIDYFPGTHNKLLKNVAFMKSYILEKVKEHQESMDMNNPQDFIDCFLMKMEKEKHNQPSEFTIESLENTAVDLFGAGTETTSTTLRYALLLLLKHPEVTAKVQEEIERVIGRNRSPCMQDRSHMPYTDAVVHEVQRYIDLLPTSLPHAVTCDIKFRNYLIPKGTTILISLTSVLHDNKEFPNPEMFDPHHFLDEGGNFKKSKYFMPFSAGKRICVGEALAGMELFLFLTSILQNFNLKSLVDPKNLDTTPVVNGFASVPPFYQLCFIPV
CYP2C19 act – human CYP2C19 activators, primary screen, biochemical, luminescence; Cytochrome P450 2C19 (Homo sapiens), P33261; recombinant CYP2C19, luciferin-H EGE luminescence; stronger effect = higher value; 0 = fully inhibited enzyme, 1 = untreated enzyme; activation factor at 5 µM; 96,000 tested, under 10 active;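 active = activation factor of at least 2 at 5 µM in the primary screen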;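 also: 0 = wells with 2.5 mM tranylcypromine and 1 = vehicle-only wells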
CYP2C19 inh – blockers of cytochrome P450 2C19 activity – biochemical, luminescence, ADME assay, primary screen; P33261; CYP2C19 Supersomes, luciferin-H EGE luminescence, 30 min; inhibition, % at 5 µM; actives 21% (n = 96,000);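 active = CYP2C19 inhibition above a set limit at 5 µM in the primary screen, cut at about 50% in these data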;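 also: plate controls were negative control wells for no effect and 2.5 mM tranylcypromine positive control for full effect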
CYP2C9 inh – blockers of cytochrome P450 2C9 activity – biochemical, luminescence, ADME assay, primary screen | P11712 | actives 20% (n = 96,000) | AID 777, 2007 | CYP2C9 Supersomes, luciferin-H conversion | inhibition, % at 5 µM;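 active = blocking of liver enzyme CYP2C9 beyond about 50% at 5 µM, limit read from the data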
* hit, by the source's call; . = no result shown.

SMILES	PLAP act	CYP2C9 act	CYP2C19 act	CYP2C19 inh	CYP2C9 inh
CSc1c[n+]2c(n1C)CCC2	1	1	1.1	-7	-5
CC(=O)C1=C(O)C(=O)N(Cc2ccco2)C1c1ccc2c(c1)OCO2 (stereo unspecified)	0.9	1.1	1	-4	-7
CCOC(=O)C1=C(C)NC(=O)NC1c1ccc(Cl)cc1Cl (stereo unspecified)	0.9	0.9	0.3	68*	13
Cc1csc(NC(=O)CSc2nnc3c4ccccc4nc(C(C)(C)C)n23)n1	1	0.8	0.9	11	21
COc1cc(-c2cn(S(=O)(=O)c3cccc4nsnc34)nc2N)cc(OC)c1OC	1.8	0.1	0	96*	88*
CC(C)COc1ccc(C(=O)N/C(=C\c2cccc([N+](=O)[O-])c2)C(=O)OC(C)C)cc1	0.9	1	1.1	-8	3
CC(C)CC(C(=O)Nc1ccc2c(c1)OCCO2)N1C(=O)c2ccccc2C1=O (stereo unspecified)	0.9	1	1.1	-12	4
O=C1c2ccccc2C(=O)N1CCCSc1nc2ccccc2o1	1.1	0.8	0.5	46	25
CCOc1ccccc1C1CC(c2ccc(Br)cc2)Nc2nc(N)nn21 (stereo unspecified)	1.7	0.8	0.4	64*	23
CCOC(=O)N1CCC(N2Cc3cccc(C(=O)NCc4ccccn4)c3C2=O)CC1	1.5	0.1	0.3	74*	95*
CCOC(=O)Cn1c(=O)oc2cc(S(=O)(=O)Nc3cc(OCC)ccc3OCC)ccc21	1.1	0.3	0.3	73*	74*
CCCc1cc(Nc2cccc(OC)c2)n2ncnc2n1	2.3*	0.7	0.4	55*	34
NC(=O)CSc1nc(N)c2c3c(sc2n1)CCCCC3	0.9	0.7	0.3	67*	35
CCOC(=O)C(=O)/C(=C\N(C)C)c1onc(-c2c(Cl)cccc2Cl)c1C(=O)OC	1.4	0.1	0.5	55*	91*
CCOC(=O)c1[nH]c2ccc(OCC)cc2c1NC(=O)CN1CCCC(C)C1 (stereo unspecified)	1.6	0.4	0.2	78*	60*
COc1ccc(C(O)P(=O)(OC2CCCCC2)c2ccc(N(C)C)cc2)cc1OC (stereo unspecified)	1.5	1	0.4	56*	2
COCCOc1cc(NC(=O)c2sccc2Oc2ccc([N+](=O)[O-])cc2F)c(Cl)cc1Cl	1.4	0.4	0.8	19	59*
COc1ccc(Nc2ncc3c(n2)CC(c2ccc(OC)cc2)CC3=O)cc1 (stereo unspecified)	0.8	0.7	0.9	6	27
CCOc1ccc(S(=O)(=O)N2CCCC2)cc1	1.2	1.3	0.7	32	-26
CCOC(=O)c1ccc(NC(=O)NC2CCN(CC(=O)NCc3ccc4c(c3)OCO4)CC2)cc1	1.1	0.9	1	4	10
CC(=NCc1ccncc1)C1=C(O)c2ccccc2C1=O	0.9	0.2	0.3	65*	83*
CC(C)NC1CS(=O)(=O)CC1O (stereo unspecified)	0.8	1.1	1	-5	-5
CN(CC(=O)NC1CCCCCC1)S(=O)(=O)c1ccccc1	1	0.8	0.6	45	21
O=C(NCCN1CCOCC1)c1cc2n(n1)C(C(F)(F)F)CC(c1ccc(F)cc1)N2 (stereo unspecified)	1.7	1.1	1.2	-17	-7
COc1cc(C(=O)N2CCN(Cc3ccccc3C(F)(F)F)CC2)cc(OC)c1OC	1.5	1.2	0.8	23	-21
SMILES	PLAP act	CYP2C9 act	CYP2C19 act	CYP2C19 inh	CYP2C9 inh
O=C(c1ccc(Cl)c(Cl)c1)N(Cc1ccco1)c1ccc(O)cc1	1.1	0	0	99*	98*
CCOC(=O)Cn1c(=O)oc2cc(S(=O)(=O)NC(C)c3ccccc3)ccc21 (stereo unspecified)	0.8	0.5	0.2	78*	51*
Cc1ccc(S(=O)(=O)/C(C#N)=C/c2c(N3CCC(C(N)=O)CC3)nc3ccccn3c2=O)cc1	1.8	0.1	0.7	31	92*
CC(C)Cc1nnc(NC(=O)c2ccncc2)s1	1.2	0	0.1	92*	96*
CCOC(=O)N1CCN(c2cc(=O)n(-c3ccc(Br)cc3)c(=O)[nH]2)CC1	1.1	0.9	1	-3	10
O=C(Cc1csc(Nc2nc(=S)[nH]c3ccccc23)n1)NCc1ccc(Cl)cc1	1.2	0.2	0.4	56*	83*
Cc1cc2ncn(C(=O)c3c(-c4ccccc4)noc3C)c2cc1C	0.9	0.4	0.6	40	58*
NC(=O)c1c(NC(NC(=O)c2ccco2)(C(F)(F)F)C(F)(F)F)sc2c1CCCC2	1.2	0.8	0.8	20	21
CCOc1ccc(C2CC(c3ccc(CC)cc3)Nc3nc(N)nn32)cc1 (stereo unspecified)	1.5	0.6	1	0	40
Cc1ccc(S(=O)(=O)N2CCCC(C(=O)Nc3cccnc3)C2)cc1 (stereo unspecified)	0.9	0.9	0.9	9	10
O=C(c1ccc(CS(=O)(=O)Cc2ccc(Cl)cc2)o1)N1CCCC1	1	0.6	0.7	30	40
CCc1cc(-c2n[nH]c(=S)n2-c2ccccc2C)cs1	1.2	0.5	0.6	43	52*
CC[n+]1c(P(=O)([O-])c2ccccc2)[nH]c2ccccc21	1	1.1	1.2	-16	-14
CC(C)Oc1ccc(C2CNC(=O)C2)cc1 (stereo unspecified)	0.9	1	1.1	-11	2
CCn1c2ccccc2c2cc(/C=N/n3cnnc3)ccc21	1.5	0.3	0	97*	74*
COc1ccc(CN(C(=S)Nc2ccccc2)C2CC(=O)N(c3ccc(F)cc3)C2=O)cc1 (stereo unspecified)	0.9	0.6	0.9	9	36
Cn1nccc1C(=O)NC(=S)Nc1sc2c(c1C#N)CCCCC2	1	1	1.1	-9	-3
COc1cc(C(=O)Nc2ccc(OCC(=O)O)cc2)cc(OC)c1OC	1.1	1.1	1.2	-16	-7
Cc1ccc(NC(=O)COC(=O)c2ccc3c(c2)NC(=O)C2CCCN32)cc1C (stereo unspecified)	1.6	1.1	0.8	18	-7
Cc1cc(C(=O)NCc2ccccc2Br)no1	1.1	1.1	0.3	70*	-12
CCN(CC(=O)NC(c1ccccc1)c1ccccc1)Cc1nc2ccccc2c(=O)[nH]1	.	0.5	0.4	65*	49
O=C(NCCC1=CCCCC1)C1CCN(S(=O)(=O)c2cccs2)CC1	1.1	0.6	0.7	26	45
CCOc1ccc(NC(=O)Nc2cc(C)ccc2F)cc1	0.7	0.9	0.3	75*	14
CSc1nnc([C@H](C)NC(=O)OC(C)(C)C)o1	0.9	0.9	0.8	19	7
CCOC(=O)Cn1c2c(c(=N)c3c1CCC3)CCC2	0.9	1	1	-3	0
O=C(NCCc1ccccc1)c1cnc2ccccn2c1=O	0.9	0.8	0.5	55*	21
CN1C(=O)c2cccc(NC(=O)C3CCCCC3)c2C1=O	1	0.6	0.3	74*	43
N#Cc1ccc(NC(=O)C2CC(c3ccc(F)cc3)=NO2)cc1 (stereo unspecified)	1	0.9	0.9	8	9

Assay outcomes from PubChem.
